Results on 97 compounds are retold here after PubChem BioAssay AID1851 (National Center for Advancing Translational Sciences (NCATS), 2009).

SMILES strings stand for the structures. The whole screen tested about 16,000 compounds, of which about 4,000 (25%) were called active. About 26% were inconclusive and are not listed. Calls come from the whole dose curve; as a rule, active = well fitted curve in the direction sought with a large enough effect; inconclusive = small, poorly fitted or top-dose-only effect, or effect the other way; inactive = no such curve, though single readings can be large or run the other way. A selection follows.
% is set by controls: 0 for no effect and ±100 for the full control effect.

For the assay, the target named is Cytochrome P450 2C9 (Homo sapiens) (UniProt P11712). In words: Cytochrome panel assay with activity outcomes. The conditions noted are these: recombinant CYP, pro-luciferin dealkylation, luminescence, p450-cyp2c9; series mostly up to 57.1 µM.
Cytochrome P450 2C9 (Homo sapiens), sequence (P11712 whole entry, looked up): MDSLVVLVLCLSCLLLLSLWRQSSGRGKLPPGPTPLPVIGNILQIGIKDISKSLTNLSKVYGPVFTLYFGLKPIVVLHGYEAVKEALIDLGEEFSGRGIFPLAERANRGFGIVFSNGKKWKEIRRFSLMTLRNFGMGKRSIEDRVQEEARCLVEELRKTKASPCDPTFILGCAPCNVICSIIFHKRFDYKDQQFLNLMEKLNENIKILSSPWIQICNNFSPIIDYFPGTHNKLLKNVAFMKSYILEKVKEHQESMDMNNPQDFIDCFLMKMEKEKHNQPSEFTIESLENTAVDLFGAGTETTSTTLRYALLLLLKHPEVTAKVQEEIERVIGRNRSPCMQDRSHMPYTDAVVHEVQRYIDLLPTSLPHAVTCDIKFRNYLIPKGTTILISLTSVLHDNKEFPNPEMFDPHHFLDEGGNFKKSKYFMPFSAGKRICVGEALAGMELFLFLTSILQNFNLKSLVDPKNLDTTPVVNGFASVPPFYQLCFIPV
On to `O=C1[C@@H]2[C@@H](C(=O)N1c1ccc(OCc3ccccc3)cc1)[C@@H]1c3ccccc3[C@@H]2[n+]2ccccc21`, for which the activity, negative = inhibition is 0.978% [at 11.4 µM] (inactive).

As to `CC(C)CSC[C@@H]1O[C@H](n2cnc3c(N)nccc32)[C@H](O)[C@@H]1O`, the activity, negative = inhibition is 3.85% [at 11.4 µM] (inactive).

With `COc1ccc(C(=O)[C@H](Br)[C@H](Br)C(=O)O)cc1`, the activity, negative = inhibition is -11.2% [at 11.4 µM] (inactive).

For `COC(=O)[C@@]1(Cc2ccccc2)[C@H]2c3cc(C(=O)N4CCCC4)n(Cc4ccc(OC)c(OC)c4)c3C[C@H]2CN1C(=O)c1ccccc1`, the AC50 is 1.26 µM (active).

On to `CN1CCCC2(CCN(C(=O)c3cc(C(F)(F)F)cc(C(F)(F)F)c3)CC2)C1`, for which the AC50 entry is “inactive”.

In the case of `CCOC(=O)CSc1nnc(Cc2cc(=O)[nH]c(=O)[nH]2)n1-c1cccc(OC)c1`, the AC50 entry was “inactive”.

`Cc1ccccc1-c1cncnc1N1CCN(C)CC1`: the activity, negative = inhibition was 18.6% [at 2.29 µM] (inactive).

In the case of `Cc1[nH]c2c(C)cccc2c1CCNC(=O)c1ccc2c(c1[N+](=O)[O-])C(=O)c1ccccc1C2=O`, the AC50 was 1.12 µM (active).

Take `[O-][N+]1(CC[N+]2([O-])CCCCC2)CCCCC1`: the activity, negative = inhibition was -6.33% [at 11.4 µM] (inactive).

Take `O=C1/C(=C\c2ccc(Br)o2)SC(=Nc2ccccc2)N1c1ccccc1`: the AC50 was 0.398 µM (active).

For `N#Cc1ccc(-c2ccccc2)nc1SCC(=O)c1cccc(Cl)c1`, the AC50 is 2 µM (active).

For the compound `CCc1cc2c(NCc3ccco3)ncnc2s1`, the AC50 is 4.47 µM (active).

Regarding `Cc1cc(C)n(-c2nnc(C)n2/N=C/c2ccccc2OCc2ccccc2Cl)n1`, the AC50 was 8.91 µM (active).

In the case of `CC(=O)c1[nH]c(C)c(C(C)=O)c1C`, the AC50 entry is “inactive”.

For the compound `O=C(c1cc(C(F)(F)F)cc(C(F)(F)F)c1)N1CCC2(CCCN(c3ncccn3)C2)CC1`, the AC50 entry is “inactive”.

For `NC(N)=N/N=C(\c1ccc(Cl)cc1)C1CC1`, the activity, negative = inhibition is -1.67% [at 11.4 µM] (inactive).

Regarding `O=C(c1ccccc1)c1nc2ccccc2n(CCCn2c(=O)c(C(=O)c3ccccc3)nc3ccccc32)c1=O`, the AC50 was 0.2 µM (active).

As to `CCOc1ccc(OCc2ccc(C(=O)N3CCc4ccccc4C3)o2)cc1`, the AC50 was 5.01 µM (active).

Take `CC(C)NC(=O)N1CCC2(CC1)CCN(C(=O)c1ccco1)CC2`: the AC50 entry was “inactive”.

Regarding `O=c1c(O)c(-c2ccc(O)c(O)c2)oc2cc(O)cc(O)c12`, the AC50 result is “inactive”.

On to `c1ccc(CSc2nnc3c4ccccc4c4ccccc4c3n2)cc1`, for which the activity, negative = inhibition was -1.66% [at 11.4 µM] (inactive).

Consider `CN(C)S(=O)(=O)c1ccc(NC(=O)COC(=O)c2ccccn2)cc1`, for which the AC50 is 10 µM (active).

Take `CCN(c1ccccc1)S(=O)(=O)c1ccc(NC(=S)NC(=O)c2cccs2)cc1`: the AC50 is 1 µM (active).

On to `Cc1ccc2nc(NC(=O)CSc3nc4c(c(=O)n3C)SC(C)C4)sc2c1` (configuration not stated), for which the AC50 is 1.78 µM (active).

On to `COc1cc(/C=C(/C#N)c2nc3ccccc3[nH]2)ccc1OCC(=O)Nc1ccccc1C`, for which the AC50 was 3.16 µM (active).

Take `Cn1c(=O)c2c(n(Cc3ccccc3)c1=O)NC(=O)C2CC(=O)NCc1cccc(Cl)c1` (configuration not stated): the AC50 was 12.6 µM (active).

On to `CC(C/C=N/NC(=O)COc1cc(Cl)ccc1Cl)c1ccccc1` (configuration not stated), for which the AC50 was 10 µM (active).

As for `O[C@H](COc1ccccc1)CN1CCCCC1`, the activity, negative = inhibition was 9.06% [at 11.4 µM] (inactive).

For `O=C1OCCC1Sc1nnnn1-c1ccccc1` (configuration not stated), the AC50 result was “inactive”.

As for `O=S(=O)(c1ccc(Br)cc1)N1CCN(S(=O)(=O)c2ccc(Br)cc2)CC1`, the activity, negative = inhibition was 25.6% [at 11.4 µM] (inactive).

As for `O=C(Nc1cccc(-c2nc3ncccc3o2)c1)c1sc2cc(Cl)ccc2c1Cl`, the AC50 result is “inactive”.

As to `N[C@@H](Cc1[nH]nc2ccccc12)C(=O)O`, the activity, negative = inhibition was 7.77% [at 11.4 µM] (inactive).

Take `Cc1ccc2c(c1)N(CC(=O)NC1CCCc3ccccc31)C(=O)CO2` (configuration not stated): the AC50 result is “inactive”.

For the compound `Cc1cnc(CNc2ncncc2-c2ccc3c(c2)OCO3)cn1`, the activity, negative = inhibition is 15.7% [at 2.29 µM] (inactive).

For `COc1ccc(C(C(=O)NCc2ccccc2)N(Cc2cccs2)C(=O)c2cnccn2)cc1` (configuration not stated), the AC50 was 7.94 µM (active).

As for `C[C@@](Cc1ccc(O)c(O)c1)(NN)C(=O)O`, the AC50 result was “inactive”.

Take `Cc1cccc(NS(=O)(=O)c2c(C)n[nH]c2C)c1`: the AC50 was 17.8 µM (active).

For the compound `ClC(Cl)(Cl)C(N1CCN(c2ccccc2)CC1)N1CCN(c2ccccc2)CC1`, the activity, negative = inhibition was 18.4% [at 11.4 µM] (inactive).

Take `Cc1ccc(C)c(C(=N)c2ccccc2Cc2ccccc2)c1`: the activity, negative = inhibition is -26.1% [at 11.4 µM] (inactive).

On to `Cc1ccc2nc(Nc3nc(-c4ccccc4)cc(=O)[nH]3)nc(C)c2c1`, for which the AC50 is 2.82 µM (active).

With `COC(=O)C1(CC(C)C)C=C2C(=C(c3ccccc3)C(=O)C2C)CN1` (configuration not stated), the AC50 is 10 µM (active).

For the compound `CC(=O)Nc1ccc(S(=O)(=O)NCCc2ccc(F)cc2)cc1`, the AC50 entry is “inactive”.

On to `CC(C)C(=O)N[C@H]1CCCN1C(=O)/C=C\c1ccccc1`, for which the activity, negative = inhibition is -2.39% [at 11.4 µM] (inactive).

Consider `CC(C)(C)N1C(=O)[C@H]2[C@H]3[C@H](O)[C@H](O)C/C(=N/NC(=O)OCc4ccccc4)[C@H]3CC[C@@H]2C1=O`, for which the activity, negative = inhibition was 16% [at 11.4 µM] (inactive).

In the case of `CN(C)c1ccc(C(c2ccc(N(C)C)cc2)c2ccc([N+](=O)[O-])cc2)cc1`, the activity, negative = inhibition is -7.57% [at 11.4 µM] (inactive).

For `CCS(=O)(=O)c1ccc2oc(Nc3cc(C)cc(C)c3)nc2c1`, the AC50 is 8.91 µM (active).

In the case of `COc1ccc(CNc2ncnc3ccc(-c4ccc(C(=O)N(C)C)cc4)cc23)c(OC)c1`, the activity, negative = inhibition was 1.99% [at 2.29 µM] (inactive).

With `O=c1ccc2cc(O)c(O)cc2o1`, the activity, negative = inhibition was -3.88% [at 25.6 µM] (inactive).

With `N/C(=N\O)c1cn([C@@H]2O[C@@H](CO)[C@H](O)[C@@H]2O)c2ncnc(NO)c12`, the activity, negative = inhibition was -5.39% [at 11.4 µM] (inactive).

Take `COC(=O)[C@@]1(Cc2ccc(F)cc2)[C@H]2c3cc(C(=O)N(C)C)n(Cc4c(CO)[nH]cc(C)c4=O)c3C[C@H]2CN1C(=O)c1ccccc1`: the AC50 was 10 µM (active).

Regarding `CCN(CC)CCNC(=O)c1cc(Cl)c(N)cc1OC`, the AC50 result was “inactive”.

For `CCCn1c(=O)c2c(ncn2C)n(CCC)c1=O`, the AC50 result was “inactive”.

In the case of `COc1ccc(C(=O)N2CCC3(CCCN(Cc4ccncc4)C3)CC2)cc1`, the concentration at half-maximal activity (AC50) is 3.16 µM (active).

Take `COc1ccc(NC(=O)CSc2ccc3c4c(cccc24)C(=O)c2ccccc2-3)cc1`: the AC50 is 0.562 µM (active).

For `CC(=O)N1CC2(CC2)CC1c1ccccc1` (configuration not stated), the AC50 result was “inactive”.

Turning to `Oc1ccc2ccccc2c1Cc1c(O)ccc2ccccc12`, the AC50 was 2 µM (active).

Turning to `CCCN(CCC)CCCNC(=O)c1ccc2c(c1)N(CC)C(=O)c1ccccc1S2=O` (configuration not stated), the AC50 result is “inactive”.

`Cc1cnc(CNc2cc(-c3ccc(C(=O)N(C)C)cc3)ncn2)cn1`: the activity, negative = inhibition was 23.4% [at 2.29 µM] (inactive).

In the case of `COc1cc(N[C@@H](C)CCCN)c2ncccc2c1`, the AC50 result is “inactive”.

With `CC(C)Oc1cccc(-n2c(CCc3c[nH]c4ccc(Br)cc34)nc3ccccc3c2=O)c1`, the AC50 entry was “inactive”.

For the compound `C[C@@H]1O[C@H](O[C@@H]2[C@H](C)O[C@H](O[C@@H]3[C@H](C)O[C@H](O[C@H]4CC[C@]5(C)[C@@H](CC[C@@H]6[C@H]5C[C@@H](O)[C@]5(C)[C@@H](C7=CC(=O)OC7)CC[C@]65O)C4)C[C@@H]3O)C[C@@H]2O)C[C@H](O)[C@@H]1O`, the AC50 result was “inactive”.

Take `Cc1cccc(C(=O)NNC(=O)C2CCCO2)c1` (configuration not stated): the AC50 result was “inactive”.

Consider `Cc1cc(N2CCOCC2)ccc1/C=C1\SC(=O)N(C(C)C)C1=O`, for which the AC50 is 31.6 µM (active).

For the compound `Cc1nc2ccccc2c(=O)n1NC(=O)c1ccccc1Cl`, the concentration at half-maximal activity (AC50) is 7.94 µM (active).

Turning to `Cc1cc(NC(=O)c2ccco2)ccc1-n1cnnn1`, the half-maximal activity concentration (AC50) was 10 µM (active).

With `CCNc1ncc2nc(-c3cn(C)c4ccccc34)c(=O)n(Cc3cccc(OC)c3)c2n1`, the AC50 result was “inactive”.

Consider `CCOC(=O)N1CCN(C(=O)c2ccc(Cl)c(S(=O)(=O)N3CCOCC3)c2)CC1`, for which the AC50 entry was “inactive”.

With `Cc1c(C)c(C)c(CC2(C)CSC2)c(CC2(C)CSC2)c1C`, the activity, negative = inhibition was 11.8% [at 11.4 µM] (inactive).

As for `CC(=O)N1CCC2(CCCN(c3ncccn3)C2)CC1`, the AC50 entry is “inactive”.

Consider `Cc1cc(C(C)(C)C)c(OCCCN2CCOCC2)c(C(C)(C)C)c1`, for which the activity, negative = inhibition was -0.273% [at 11.4 µM] (inactive).

`CN1CCN(CN2C(=O)C3C4C=CC(C3C2=O)C2C3C(=O)N(CN5CCN(C)CC5)C(=O)C3C42)CC1` (configuration not stated): the activity, negative = inhibition was -2.91% [at 11.4 µM] (inactive).

On to `CN1CCN(c2ncc3nc(-c4cn(C)c5ccccc45)c(=O)n(CCc4ccccc4)c3n2)CC1`, for which the AC50 entry was “inactive”.

Regarding `CCNc1ncc2ncc(=O)n(C[C@H]3CCCO3)c2n1`, the AC50 result is “inactive”.

In the case of `COc1ccc(C2C(=O)N(C3CCCCCC3)CC(=O)N2Cc2ccccc2)cc1OC` (configuration not stated), the AC50 is 12.6 µM (active).

Consider `NCCNS(=O)(=O)c1ccc(N)cc1`, for which the activity, negative = inhibition is -0.285% [at 11.4 µM] (inactive).

Regarding `Cc1cc(-c2cccc([N+](=O)[O-])c2)nc2ccc3ccccc3c12`, the AC50 entry is “inactive”.

`CCOC(=O)CCN1C(=O)[C@H]2[C@H]3[C@H](O)[C@H](O)C/C(=N/OC/C=C(\C)CCC=C(C)C)[C@@H]3CC[C@@H]2C1=O`: the activity, negative = inhibition was 7.78% [at 11.4 µM] (inactive).

Take `Cc1ccc(COc2coc(CO)cc2=O)cc1`: the AC50 result is “inactive”.

Consider `CC(=O)c1c(N=CN(C)C)nc(C)nc1-c1ccccc1`, for which the AC50 result was “inactive”.

Take `CC(C)NC(=O)N1CCCC2(CCN(C(=O)c3ccco3)CC2)C1`: the AC50 result was “inactive”.

For `CCN(CC)C[C@@H](O)CN1CCCCc2nc(C)c(C)cc21`, the activity, negative = inhibition was -1.31% [at 11.4 µM] (inactive).

For `CC(=O)N1CCN(C(=O)CC2OC(=O)c3ccccc32)CC1` (configuration not stated), the AC50 was 15.8 µM (active).

Consider `C/C(=N\O)c1ccc2[nH]ccc2c1`, for which the AC50 entry is “inactive”.

For the compound `COc1ccccc1NC(=O)Nc1nnc(-c2ccco2)s1`, the AC50 entry was “inactive”.

As to `CCN(CC)S(=O)(=O)c1ccc(OC)c(NC(=O)c2cc([N+](=O)[O-])ccc2Cl)c1`, the AC50 result is “inactive”.

As for `NC(N)=Nc1nc2ccc([N+](=O)[O-])cc2[nH]1`, the activity, negative = inhibition was 9.74% [at 11.4 µM] (inactive).

Consider `Cc1ccc(S(=O)(=O)N2CCN(C(=O)c3ccccc3)C2C(C)C)cc1` (configuration not stated), for which the AC50 was 25.1 µM (active).

In the case of `Cn1cccc1C(=O)N1CCC2(CC1)CN(C(=O)Nc1ccccc1)C2`, the AC50 result is “inactive”.

Turning to `COC(=O)c1cccc(NC(=O)Nc2ccc(Cl)c(Cl)c2)c1`, the AC50 is 2.51 µM (active).

As for `c1nc(NCCc2cnc[nH]2)c2[nH]cnc2n1`, the activity, negative = inhibition is -20.1% [at 11.4 µM] (inactive).

With `Cc1cccc(NC(=O)C2(c3ccc([N+](=O)[O-])cc3)CCCC2)c1`, the AC50 was 20 µM (active).

As to `CCc1c2c(nc3cccc(OC)c13)OC(CC)C2` (configuration not stated), the AC50 entry was “inactive”.

Turning to `O=C1CCCC=C1[C@@H](O)CCOC(c1ccccc1)(c1ccccc1)c1ccccc1`, the AC50 is 0.794 µM (active).

With `C=CCn1c(SCc2ccc(C(=O)Nc3ccccc3)cc2)nnc1-c1ccccc1`, the AC50 was 3.98 µM (active).

As to `O=C(CSCc1ccccc1Cl)NNC(=S)Nc1ccccc1`, the AC50 was 2.51 µM (active).

Regarding `CCOc1ccc2nc(C)cc(Nc3ccc4c(c3)OCCO4)c2c1`, the AC50 entry is “inactive”.

Regarding `N#C/C(=C\c1ccc(Cl)cc1)c1nc2ncccc2[nH]1`, the AC50 was 7.08 µM (active).

Usually AC50 stands for the midpoint of the concentration-response curve, whichever way the signal moves.
